± gives the standard deviation of the averaged measurements. Of roughly 6,200 targets only a part is listed; those with the largest changes were picked by preference.
What was measured:
Experiment in all cases: NP40-soluble protein abundance relative to vehicle (solubility fold change) (ratio); higher = more soluble protein in presence of AMP-PNP
A0A0A0MSG2|J3KNW4|Q14192 = target: T1, A0A0A0MSG2|J3KNW4|Q14192 (UniProt Q14192)
T1 sequence (whole entry): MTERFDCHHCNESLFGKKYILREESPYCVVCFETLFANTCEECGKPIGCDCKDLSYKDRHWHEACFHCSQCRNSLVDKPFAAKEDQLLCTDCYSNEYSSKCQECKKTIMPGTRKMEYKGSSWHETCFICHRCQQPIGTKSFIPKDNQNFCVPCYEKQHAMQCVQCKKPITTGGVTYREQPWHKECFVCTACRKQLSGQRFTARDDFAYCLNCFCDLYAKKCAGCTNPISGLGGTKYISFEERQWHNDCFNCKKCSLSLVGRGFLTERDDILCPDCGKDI
Procedure, shortened: (§1)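 Each value is a fold change relative to the detergent-processed vehicle, calculated per replicate from vsn-normalised intensities. Jurkat crude lysate received eight concentrations (0.1 to 10 mM) for 10 min at room temperature and 3 min at 37 °C, then was solubilised in 0.8% NP40 with benzonase (60 min, 4 °C). The ultracentrifuged supernatant was TMT-labelled and run by LC-MS/MS in three independent experiments.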

A0A0U1RRH6|O94880 = target: T2, A0A0U1RRH6|O94880 (UniProt O94880)
T2 sequence (whole entry): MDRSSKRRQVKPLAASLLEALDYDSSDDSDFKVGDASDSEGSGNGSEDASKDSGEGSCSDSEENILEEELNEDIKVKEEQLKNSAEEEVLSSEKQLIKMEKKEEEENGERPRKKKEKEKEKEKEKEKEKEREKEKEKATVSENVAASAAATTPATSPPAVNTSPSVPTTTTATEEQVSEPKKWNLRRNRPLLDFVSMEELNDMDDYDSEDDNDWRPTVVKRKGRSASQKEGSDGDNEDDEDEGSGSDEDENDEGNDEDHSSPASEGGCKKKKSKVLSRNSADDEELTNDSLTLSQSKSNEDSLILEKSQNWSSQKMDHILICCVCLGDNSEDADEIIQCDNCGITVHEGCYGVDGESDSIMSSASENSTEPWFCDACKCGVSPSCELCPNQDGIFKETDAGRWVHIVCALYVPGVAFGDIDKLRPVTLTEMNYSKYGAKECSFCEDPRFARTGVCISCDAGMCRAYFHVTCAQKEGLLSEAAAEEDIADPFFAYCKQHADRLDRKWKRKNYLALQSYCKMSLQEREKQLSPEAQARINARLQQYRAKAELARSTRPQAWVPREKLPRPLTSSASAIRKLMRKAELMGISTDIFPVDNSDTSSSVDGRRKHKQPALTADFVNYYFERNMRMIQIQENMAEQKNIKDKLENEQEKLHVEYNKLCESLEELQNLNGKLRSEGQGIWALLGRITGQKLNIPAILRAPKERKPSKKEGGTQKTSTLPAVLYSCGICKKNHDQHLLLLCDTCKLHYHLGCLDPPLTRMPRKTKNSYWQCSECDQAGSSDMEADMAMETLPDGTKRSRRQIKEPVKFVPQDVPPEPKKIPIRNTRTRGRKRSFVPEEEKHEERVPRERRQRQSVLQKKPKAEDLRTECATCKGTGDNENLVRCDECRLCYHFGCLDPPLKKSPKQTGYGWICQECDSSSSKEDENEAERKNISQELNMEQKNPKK
Procedure, shortened: as §1

ACOX3 = target: T3, ACOX3 (UniProt O15254)
T3 sequence (whole entry): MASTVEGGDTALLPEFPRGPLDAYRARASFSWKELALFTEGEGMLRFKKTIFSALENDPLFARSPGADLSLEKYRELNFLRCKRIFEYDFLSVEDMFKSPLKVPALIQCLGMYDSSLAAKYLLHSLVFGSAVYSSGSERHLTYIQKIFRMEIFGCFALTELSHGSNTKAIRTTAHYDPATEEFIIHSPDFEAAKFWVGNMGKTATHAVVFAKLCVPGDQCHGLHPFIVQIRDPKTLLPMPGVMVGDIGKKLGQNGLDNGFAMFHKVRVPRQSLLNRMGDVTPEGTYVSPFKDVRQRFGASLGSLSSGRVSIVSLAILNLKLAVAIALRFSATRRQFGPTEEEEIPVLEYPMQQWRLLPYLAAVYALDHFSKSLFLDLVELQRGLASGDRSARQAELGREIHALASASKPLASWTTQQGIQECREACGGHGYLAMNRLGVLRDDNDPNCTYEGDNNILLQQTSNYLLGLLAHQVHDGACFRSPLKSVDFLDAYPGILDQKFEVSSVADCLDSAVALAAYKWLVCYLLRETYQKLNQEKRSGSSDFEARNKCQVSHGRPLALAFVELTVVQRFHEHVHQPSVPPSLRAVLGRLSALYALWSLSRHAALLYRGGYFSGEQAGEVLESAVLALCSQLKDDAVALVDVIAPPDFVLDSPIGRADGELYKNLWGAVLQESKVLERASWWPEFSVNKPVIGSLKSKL
Procedure, shortened: as §1

C9JI46|Q8N3X6|Q8N3X6-3 = target: T4, C9JI46|Q8N3X6|Q8N3X6-3 (UniProt Q8N3X6)
T4 sequence (whole entry): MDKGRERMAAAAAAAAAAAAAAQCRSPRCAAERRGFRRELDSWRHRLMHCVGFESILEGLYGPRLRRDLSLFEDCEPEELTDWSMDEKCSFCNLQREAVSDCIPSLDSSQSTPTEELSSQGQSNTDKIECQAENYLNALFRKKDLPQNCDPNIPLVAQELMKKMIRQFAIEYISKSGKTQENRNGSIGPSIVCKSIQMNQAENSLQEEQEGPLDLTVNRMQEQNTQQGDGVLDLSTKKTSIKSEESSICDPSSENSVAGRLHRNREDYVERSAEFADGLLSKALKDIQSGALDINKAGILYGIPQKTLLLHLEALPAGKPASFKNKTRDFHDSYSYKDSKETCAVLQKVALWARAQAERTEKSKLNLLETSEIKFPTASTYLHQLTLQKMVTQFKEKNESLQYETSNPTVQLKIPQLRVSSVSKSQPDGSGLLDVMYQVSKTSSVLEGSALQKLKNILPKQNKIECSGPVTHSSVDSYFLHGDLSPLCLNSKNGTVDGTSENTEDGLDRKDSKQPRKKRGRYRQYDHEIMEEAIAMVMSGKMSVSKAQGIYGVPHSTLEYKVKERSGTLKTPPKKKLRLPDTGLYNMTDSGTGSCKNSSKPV
Procedure, shortened: as §1

Nc1ncnc2c1ncn2[C@@H]1O[C@H](COP(=O)(O)OP(=O)(O)NP(=O)(O)O)[C@@H](O)[C@H]1O [adenylyl imidodiphosphate] was tested. Which NP40-soluble protein abundance (A0A0A0MSG2|J3KNW4|Q14192; concentration: 1mM) did it give?
Its NP40-soluble protein abundance is 0.991 ± 0.05.

What about the NP40-soluble protein abundance (A0A0A0MSG2|J3KNW4|Q14192; concentration: 2mM) of the same compound?
Its NP40-soluble protein abundance is 0.988 ± 0.09.

What about the NP40-soluble protein abundance (A0A0A0MSG2|J3KNW4|Q14192; concentration: 4mM) of the same compound?
The NP40-soluble protein abundance was 1.02 ± 0.048.

And the NP40-soluble protein abundance (A0A0A0MSG2|J3KNW4|Q14192; concentration: 6mM)?
Its NP40-soluble protein abundance is 0.966 ± 0.036.

And the NP40-soluble protein abundance (A0A0A0MSG2|J3KNW4|Q14192; concentration: 8mM)?
Its NP40-soluble protein abundance is 0.979 ± 0.083.

What about the NP40-soluble protein abundance (A0A0A0MSG2|J3KNW4|Q14192; concentration: 10mM) of the same compound?
The NP40-soluble protein abundance was 0.947 ± 0.035.

And the NP40-soluble protein abundance (A0A0U1RRH6|O94880; concentration: 1mM)?
Its NP40-soluble protein abundance is 1.02 ± 0.036.

What about the NP40-soluble protein abundance (A0A0U1RRH6|O94880; concentration: 2mM) of the same compound?
The NP40-soluble protein abundance was 1.07 ± 0.03.

What about the NP40-soluble protein abundance (A0A0U1RRH6|O94880; concentration: 4mM) of the same compound?
Its NP40-soluble protein abundance is 1.14 ± 0.025.

What about the NP40-soluble protein abundance (A0A0U1RRH6|O94880; concentration: 6mM) of the same compound?
The NP40-soluble protein abundance was 1.21 ± 0.017.

What about the NP40-soluble protein abundance (A0A0U1RRH6|O94880; concentration: 8mM) of the same compound?
The NP40-soluble protein abundance was 1.27 ± 0.035.

And the NP40-soluble protein abundance (A0A0U1RRH6|O94880; concentration: 10mM)?
The NP40-soluble protein abundance was 1.36 ± 0.092.

And the NP40-soluble protein abundance (ACOX3; concentration: 1mM)?
The NP40-soluble protein abundance was 0.977 ± 0.053.

And the NP40-soluble protein abundance (ACOX3; concentration: 2mM)?
The NP40-soluble protein abundance was 0.928 ± 0.076.

And the NP40-soluble protein abundance (ACOX3; concentration: 4mM)?
Its NP40-soluble protein abundance is 0.967 ± 0.031.

What about the NP40-soluble protein abundance (ACOX3; concentration: 6mM) of the same compound?
Its NP40-soluble protein abundance is 0.957 ± 0.057.

And the NP40-soluble protein abundance (ACOX3; concentration: 8mM)?
The NP40-soluble protein abundance was 0.972 ± 0.07.

What about the NP40-soluble protein abundance (ACOX3; concentration: 10mM) of the same compound?
Its NP40-soluble protein abundance is 0.918 ± 0.089.

And the NP40-soluble protein abundance (C9JI46|Q8N3X6|Q8N3X6-3; concentration: 1mM)?
Its NP40-soluble protein abundance is 0.985 ± 0.021.

What about the NP40-soluble protein abundance (C9JI46|Q8N3X6|Q8N3X6-3; concentration: 2mM) of the same compound?
The NP40-soluble protein abundance was 1.024 ± 0.0091.

What about the NP40-soluble protein abundance (C9JI46|Q8N3X6|Q8N3X6-3; concentration: 4mM) of the same compound?
The NP40-soluble protein abundance was 1.01 ± 0.058.

What about the NP40-soluble protein abundance (C9JI46|Q8N3X6|Q8N3X6-3; concentration: 6mM) of the same compound?
Its NP40-soluble protein abundance is 0.992 ± 0.017.

And the NP40-soluble protein abundance (C9JI46|Q8N3X6|Q8N3X6-3; concentration: 8mM)?
Its NP40-soluble protein abundance is 0.952 ± 0.014.

What about the NP40-soluble protein abundance (C9JI46|Q8N3X6|Q8N3X6-3; concentration: 10mM) of the same compound?
Its NP40-soluble protein abundance is 1 ± 0.039.
